Screening data: PubChem, National Center for Advancing Translational Sciences (NCATS)
The list is not random: actives were taken first. Their share in the collection is about 2.8%.
Pol eta inh – blocks human DNA polymerase eta activity. recombinant Pol eta, fluorescent DNA replication assay. AID 588591. hit rate 1.2% among 390,000. Potency, µM (doses to about 114 µM), without a hit: top-dose activity change, negative = inhibition, actives largely listed as inhibitors; further: potency means the concentration at half of the fitted maximal effect; on the % scale 0 is the no-effect control and ±100 the full control effect
Target sequence (Q9Y253 whole entry, looked up): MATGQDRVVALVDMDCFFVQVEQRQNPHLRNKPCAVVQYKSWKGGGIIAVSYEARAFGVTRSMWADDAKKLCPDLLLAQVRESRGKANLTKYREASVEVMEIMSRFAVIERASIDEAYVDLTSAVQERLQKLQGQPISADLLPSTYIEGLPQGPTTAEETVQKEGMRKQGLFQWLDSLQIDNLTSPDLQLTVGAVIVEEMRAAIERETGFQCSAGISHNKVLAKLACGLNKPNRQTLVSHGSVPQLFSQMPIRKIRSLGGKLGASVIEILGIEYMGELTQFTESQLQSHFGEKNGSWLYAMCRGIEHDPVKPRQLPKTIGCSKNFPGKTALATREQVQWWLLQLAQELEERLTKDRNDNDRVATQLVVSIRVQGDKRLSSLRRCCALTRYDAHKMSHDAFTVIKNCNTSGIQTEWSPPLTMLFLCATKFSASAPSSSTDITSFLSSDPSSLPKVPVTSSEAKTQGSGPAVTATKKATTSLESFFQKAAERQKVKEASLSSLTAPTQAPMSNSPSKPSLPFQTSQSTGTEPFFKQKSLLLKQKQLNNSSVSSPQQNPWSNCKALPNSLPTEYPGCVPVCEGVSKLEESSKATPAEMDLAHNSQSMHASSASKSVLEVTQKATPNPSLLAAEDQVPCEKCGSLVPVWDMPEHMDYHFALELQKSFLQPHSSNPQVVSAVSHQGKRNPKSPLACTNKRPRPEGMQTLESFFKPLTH
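Pol eta at 10 nM preincubated with compounds 15 min at room temperature; reaction started with fluorescent substrate (50 nM final) and read kinetically at 0 and 10 min.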
WRN helicase inh – blocks human WRN helicase | Q14191 | hit rate 0.46% among 360,000 | WRN helicase unwinding, fluorescent forked duplex, kinetic | Potency, µM (highest dose often 114 µM), without a hit: at the top dose activity change, negative = inhibition, usual class: inhibitors; further: potency means the concentration at half of the fitted maximal effect; on the % scale 0 is the no-effect control and ±100 the full control effect; nearly all actives have a fitted effect of over 55% in size
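Enzyme (20 nM final) and test compound sit together 15 min at room temperature before substrate addition. Substrate is a single-forked duplex oligonucleotide (100 nM) labelled with fluorophore and quencher, with 2 mM ATP; helicase unwinding raises red fluorescence, read kinetically.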
POLK inh – DNA polymerase kappa (human) inhibition; Potency, µM (highest dose often 107 µM), for inactives: top-dose activity, negative = inhibition, hits mostly inhibitors; Q9UBT6; purified Pol kappa, fluorescent DNA synthesis assay, 10 min; hit rate 0.53% among 400,000; further: potency means the concentration at half of the fitted maximal effect; on the % scale 0 is the no-effect control and ±100 the full control effect
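10 nM Pol kappa preincubated 15 min at room temperature with compounds, then reaction started with substrate at 50 nM final. Fluorescence read kinetically at 0 and 10 min; buffer-only wells served as negative control.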
PI5P4K alpha inh – inhibitors of human PI5P4K alpha. P48426. PI5P4Kalpha enzyme, ADP-Glo luminescence, 60 min; hits give low values. max response, %. hit rate 1.2% among 330,000; active means max response of -50% or lower; inconclusive means between -30% and -50%; inactive means -30% or higher; further: value at the top dose of about 77 µM; on the % scale 0 is the no-effect control and ±100 the full control effect
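Luminescence from ADP-Glo served as readout of PI5P4Kalpha activity in a qHTS format. Reaction: enzyme, substrate, compound, ATP at 5 microM final, 60 min at RT.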
POLI inh – inhibitors of human DNA polymerase iota | Q9UNA4 | hit rate 1% among 390,000 | Potency, µM (highest dose often 115 µM), for inactives: at the top dose activity, negative = inhibition, most hits filed as inhibitors | Pol iota fluorescent replication assay, 10 min | AID 588590; further: potency means the concentration at half of the fitted maximal effect
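Fluorescent replication assay read twice, at 0 min and 10 min after adding 50 nM (final) substrate. Enzyme (10 nM) and compounds were first incubated 15 min at room temperature; enzyme-free buffer wells were negative controls.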
Pol beta inh-1 – inhibitors of human DNA polymerase beta | Pol beta primer extension/strand displacement, fluorescence kinetic | P06746 | Potency, µM (doses to about 114 µM), for the others: at the highest dose activity change, negative = inhibition, usual class: inhibitors | hit rate 1.3% among 340,000; further: potency means the concentration at half of the fitted maximal effect; on the % scale 0 is the no-effect control and ±100 the full control effect
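Pol beta (10 nM) was preincubated with compound for 15 min at room temperature. The reaction was then started with 50 nM substrate and read immediately and after a further 10 min at room temperature.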
Pol beta inh-2 – Inhibitors of human DNA polymerase beta, hit validation | Potency, µM, most hits filed as inhibitors | shares compounds with Pol beta inh-1 | Pol beta primer extension/strand displacement, fluorescence kinetic | hit rate 87% among 250; calls by dose curve; further: potency means the concentration at half of the fitted maximal effect
Klenow counter – Klenow polymerase inhibition, pol beta selectivity check; activity change, negative = inhibition, % at 57.1 µM; 250 tested, under 10 active; AID 540300; shares compounds with Pol beta inh-1; Klenow exo- polymerase counter-screen, fluorescent DNA substrate
HIV RT counter – inhibits HIV-1 reverse transcriptase in counter-screen | shares compounds with Pol beta inh-1 | HIV-1 RT polymerase activity, counter-screen | activity % (negative = inhibition, positive = activation), % at 57.1 µM | 250 tested, under 10 active
POLB inh gel – DNA polymerase beta inhibition, radiolabeled validation; inhibition, % at 10 µM; shares compounds with Pol beta inh-1; radiolabeled primer extension gel assay, phosphorimager; hit rate 91% among 110;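 active means inhibition at 10 µM of 30% or more; inconclusive means no clear call, values can overlap the other calls; inactive means inhibition at 10 µM under 30%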
Active calls of the source: *; [ ] = another dose, or the depositor's remark. Unless noted, the call rests on the fitted dose curve; in most records, active means well fitted curve in the direction sought with a large enough effect; inconclusive means small, poorly fitted or top-dose-only effect, or another doubt; inactive means no such curve, though single readings can be large; an effect the other way counts as inactive or inconclusive.

How did CCOC(=O)C1=C(C)N=c2s/c(=C/c3ccc(OCC(=O)O)cc3)c(=O)n2C1c1ccc(SC)cc1 (stereo not given) do in these assays?
Pol beta inh-1: 4.5µM*; Pol beta inh-2: 7.9*; Klenow counter: 4; HIV RT counter: 0

How did Cc1cc(=O)[nH]c(SCC(=O)c2ccc(O)c(O)c2)n1 do in these assays?
Pol eta inh: 18µM*; WRN helicase inh: -8%[11.6 µM]; POLK inh: inconclusive; PI5P4K alpha inh: -16; POLI inh: 50µM*; Pol beta inh-1: 11µM*; Pol beta inh-2: 28*; Klenow counter: -12; HIV RT counter: inconclusive; POLB inh gel: 16

How did Cn1c(SCC(=O)Nc2ccc3c(c2)oc2ccccc23)nnc1-c1ccccc1 do in these assays?
Pol eta inh: -19%; WRN helicase inh: -7%[57.1 µM]; POLK inh: -12%; POLI inh: inconclusive; Pol beta inh-1: 2.2µM*; Pol beta inh-2: inconclusive; Klenow counter: -11; HIV RT counter: 15; POLB inh gel: 13

What do the screens show for `Cc1ccccc1N1CC(C(=O)Nc2nnc(SCc3ccccn3)s2)CC1=O` (stereo not given)?
Pol eta inh: 50µM*; WRN helicase inh: -8%; POLK inh: -27%; PI5P4K alpha inh: inconclusive; POLI inh: inconclusive; Pol beta inh-1: 79µM*

Results for O=C(NCc1cccc(F)c1)C1=Cc2cc(Br)ccc2OC1 ?
Pol eta inh: -21%; POLK inh: -11%[60.1 µM]; POLI inh: 7%; Pol beta inh-1: -1%

What do the screens show for `Cc1c(-c2ccc(Br)cc2)nc2ccccn12`?
Pol eta inh: -14%; WRN helicase inh: -5%; POLK inh: -5%; PI5P4K alpha inh: -5; POLI inh: 0%; Pol beta inh-1: 2%[57.1 µM]

Results for Cc1nc(-c2cccc(S(=O)(=O)N3CCC(C(=O)NCc4ccccc4)CC3)c2)no1 ?
Pol eta inh: -8%; POLK inh: -7%[60.1 µM]; POLI inh: 20%; Pol beta inh-1: -19%

Results for O=S(=O)(Nc1nc2ccccc2nc1NCc1ccco1)c1ccc(Cl)cc1 ?
Pol eta inh: inconclusive; WRN helicase inh: -15%; POLK inh: -4%; PI5P4K alpha inh: -1; POLI inh: inconclusive; Pol beta inh-1: inconclusive

What do the screens show for `O=C(Nc1nc2ccc(F)cc2s1)C1CCN(S(=O)(=O)c2cc([N+](=O)[O-])ccc2Cl)CC1`?
Pol eta inh: inconclusive; WRN helicase inh: -24%; POLK inh: -19%; PI5P4K alpha inh: inconclusive; POLI inh: inconclusive; Pol beta inh-1: 8.9µM*; Pol beta inh-2: 28*; Klenow counter: -26; HIV RT counter: -4; POLB inh gel: 100*

Results for CC1Cc2ccccc2C[N+]1(C)CC(=O)c1cccc([N+](=O)[O-])c1 (stereo not given) ?
POLK inh: -13%; POLI inh: 31%

Results for O=c1cc(-c2ccccc2O)oc2c1ccc1ccccc12 ?
POLK inh: -8%[19.4 µM]

Results for O=C(CSc1nc2scc(-c3ccco3)c2c(=O)n1-c1ccccc1)NCC1CCCO1 (stereo not given) ?
Pol eta inh: inconclusive; WRN helicase inh: -23%; POLK inh: -41%; PI5P4K alpha inh: inconclusive; POLI inh: 40µM*; Pol beta inh-1: 11µM*; Pol beta inh-2: inconclusive; Klenow counter: -33; HIV RT counter: 25; POLB inh gel: 70*

What do the screens show for `O=c1c2ccccc2sc2nc(C3CCCCC3)n(Cc3ccco3)c(=O)c12`?
Pol eta inh: inconclusive; WRN helicase inh: -22%; POLK inh: -8%; POLI inh: inconclusive; Pol beta inh-1: 22µM*

What do the screens show for `CN1CCN(C(=O)CCCN2C(=O)/C(=C/c3ccccc3)SC2=S)CC1`?
Pol eta inh: -7%; WRN helicase inh: -5%; POLK inh: -23%; PI5P4K alpha inh: -1; POLI inh: 24%; Pol beta inh-1: 31%

How did N#Cc1ccc(/C=C2\C=Cc3ccccc32)cc1 do in these assays?
POLK inh: -3%; POLI inh: -8%

Results for N#C/C(=C\c1ccc(OC(=O)c2ccc(Br)s2)cc1)c1nc2ccccc2[nH]1 ?
Pol eta inh: 5.6µM*; WRN helicase inh: -23%[57.1 µM]; POLK inh: -23%; PI5P4K alpha inh: -2; POLI inh: 44%; Pol beta inh-1: 2µM*; Pol beta inh-2: 8.9*; Klenow counter: -8; HIV RT counter: 13

Results for CCSc1nnc(NC(=O)C2Cc3ccccc3CN2S(=O)(=O)CC)s1 (stereo not given) ?
Pol eta inh: 56µM*; WRN helicase inh: -18%[57.1 µM]; POLK inh: -41%; PI5P4K alpha inh: inconclusive; POLI inh: inconclusive; Pol beta inh-1: 18µM*; Pol beta inh-2: 28*; Klenow counter: -4; HIV RT counter: 10; POLB inh gel: 100*

How did N#CC(C#N)=Cc1ccc(-c2ccc(S(=O)(=O)N=C(N)N)cc2)o1 do in these assays?
Pol eta inh: 20µM*; WRN helicase inh: -42%; POLK inh: -19%; PI5P4K alpha inh: inconclusive; POLI inh: inconclusive; Pol beta inh-1: 7%

How did O=C(CSc1nc2c([nH]c3ccccc32)c(=O)n1-c1ccc(Cl)cc1)NC1CCCCC1 do in these assays?
Pol eta inh: -13%; POLK inh: -3%[60.1 µM]; POLI inh: 22%; Pol beta inh-1: 14%

What do the screens show for `O=c1cc(CSc2nnnn2-c2ccccc2)nc2sccn12`?
Pol eta inh: -2%; WRN helicase inh: -15%; POLK inh: -23%; PI5P4K alpha inh: -23; POLI inh: inconclusive; Pol beta inh-1: -16%

What do the screens show for `CC(C)(C)c1nc2ccccc2c2nnc(SCC(=O)Nc3nc4ccccc4s3)n12`?
Pol eta inh: -16%; WRN helicase inh: -22%[57.1 µM]; POLK inh: -23%; POLI inh: 45µM*; Pol beta inh-1: 0.18µM*; Pol beta inh-2: inconclusive; Klenow counter: 2; HIV RT counter: 32; POLB inh gel: 85*

How did Cc1cc(C)nc(SCC(=O)c2ccc(O)c(O)c2)n1 do in these assays?
Pol eta inh: 16µM*; WRN helicase inh: -31%; POLK inh: inconclusive; PI5P4K alpha inh: inconclusive; POLI inh: inconclusive; Pol beta inh-1: 4.5µM*; Pol beta inh-2: 32*; Klenow counter: -32; HIV RT counter: 20; POLB inh gel: 42*

Results for Cc1nn(-c2cccc(Cl)c2)c2nc(-c3ccco3)cc(C(=O)O)c12 ?
Pol eta inh: 18µM*; WRN helicase inh: inconclusive; POLK inh: -20%; PI5P4K alpha inh: 0; POLI inh: inconclusive; Pol beta inh-1: 14µM*; Pol beta inh-2: inconclusive; Klenow counter: -16; HIV RT counter: -10
